Experimental data as given in PubChem BioAssay (Tox21).
Inconclusive results are not listed. The source made the active and inactive calls. Unless noted, calls follow the shape of the dose curve; as a rule, active = well fitted curve in the direction sought with a large enough effect in the repeat runs; inconclusive = weak or mixed curves; inactive = no such curve, though single readings can be large; an effect the other way counts as inactive or inconclusive.

Key:
[1] = qHTS assay to identify aromatase inhibitors - cell viability counter screen (AID 743084);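 also: cells stimulated with testosterone during compound exposure; nearly all actives have a fitted effect of over 55% in size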
[2] = molecular target: Aryl hydrocarbon receptor (Homo sapiens) (UniProt P35869); assay: qHTS assay to identify small molecule that activate the aryl hydrocarbon receptor (AhR) signaling pathway (AID 743085); also: nearly all actives have a fitted effect of over 15% in size; also: potency is read from the fitted curve at half-maximal effect;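 as to activation: HG2L7.5c1 human HepG2 liver cells with stably integrated DRE-driven firefly reporter; series mostly up to about 70 µM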
Sequence of Aryl hydrocarbon receptor (Homo sapiens) (P35869 whole entry, looked up): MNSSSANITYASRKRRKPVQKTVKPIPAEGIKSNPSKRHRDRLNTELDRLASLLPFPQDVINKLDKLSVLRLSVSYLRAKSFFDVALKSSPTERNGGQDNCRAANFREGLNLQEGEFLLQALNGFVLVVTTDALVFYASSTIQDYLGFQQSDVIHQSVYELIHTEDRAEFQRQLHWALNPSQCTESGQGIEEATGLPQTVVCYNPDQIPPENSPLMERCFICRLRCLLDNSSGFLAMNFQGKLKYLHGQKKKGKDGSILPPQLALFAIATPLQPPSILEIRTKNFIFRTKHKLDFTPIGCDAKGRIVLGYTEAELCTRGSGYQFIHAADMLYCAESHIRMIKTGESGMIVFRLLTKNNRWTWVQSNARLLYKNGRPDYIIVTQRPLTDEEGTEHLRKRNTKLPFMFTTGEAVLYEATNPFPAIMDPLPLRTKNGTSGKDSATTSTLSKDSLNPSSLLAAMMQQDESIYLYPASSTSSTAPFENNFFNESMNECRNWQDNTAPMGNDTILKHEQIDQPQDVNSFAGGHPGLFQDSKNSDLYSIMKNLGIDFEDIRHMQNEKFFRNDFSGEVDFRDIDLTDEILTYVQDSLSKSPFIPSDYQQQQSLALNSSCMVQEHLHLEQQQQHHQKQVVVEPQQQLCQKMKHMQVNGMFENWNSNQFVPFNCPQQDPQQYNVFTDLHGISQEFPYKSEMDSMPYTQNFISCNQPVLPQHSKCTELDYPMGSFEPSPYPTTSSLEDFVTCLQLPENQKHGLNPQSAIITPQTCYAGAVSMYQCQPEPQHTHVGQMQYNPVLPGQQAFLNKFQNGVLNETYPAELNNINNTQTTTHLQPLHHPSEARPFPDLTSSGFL
Procedure, shortened: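 Luminescence read-out: ONE-Glo reagent, 30 min at room temperature, in HG2L7.5c1 HepG2 reporter cells treated 24 h at 37C. Viability was measured beforehand by CellTiter-Fluor fluorescence after 30 min at 37C.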

[3] = qHTS assay to identify small molecule that activate the aryl hydrocarbon receptor (AhR) signaling pathway - cell viability counter screen (AID 743086);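 also: HepG2 liver cells carrying the AhR DRE luciferase reporter; series mostly up to about 70 µM; nearly all actives have a fitted effect of over 45% in size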
Procedure, shortened: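 HepG2-AhR-luc (HG2L7.5c1) cells, 4000/well, were preincubated 5 h at 37C, exposed to compound in qHTS format for 24 hr at 37C, then given CellTiter-Fluor for 30 min; viability was read as fluorescence in the reporter wells.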

[4] = qHTS assay to identify small molecule antagonists of the peroxisome proliferator-activated receptor gamma (PPARg) signaling pathway - cell viability counter screen (AID 743194); conditions: Potency: co-treated with 50 nM rosiglitazone unless noted; also: nearly all actives have a fitted effect of over 55% in size; also: potency is read from the fitted curve at half-maximal effect
Procedure, shortened: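 PPARg-UAS-bla HEK293H cells were plated, rested 5 h at 37 C, then treated with compounds plus rosiglitazone (50 nM final) for 17 h at 37 C; viability was then read by CellTiter-Glo luminescence after 30 min at room temperature.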

[5] = qHTS assay for small molecule agonists of the antioxidant response element (ARE) signaling pathway (AID 743202; active = well fitted activation curve with a large enough effect in the signal ratio in the repeat runs, not every such curve was filed as active; the % refers to the signal ratio; also: potency is read from the fitted curve at half-maximal effect)
Procedure, shortened: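 Compounds delivered in DMSO to ARE-bla HepG2 cells (2,000 cells/well, pre-incubated 5 h) and left 16 h at 37 C. LiveBLAzer B/G FRET substrate then added for 2 h at RT before fluorescence reading.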

[6] = qHTS assay for small molecule agonists of the antioxidant response element (ARE) signaling pathway - cell viability counter screen (AID 743203; calls by dose curve; also: nearly all actives have a fitted effect of over 55% in size; also: potency is read from the fitted curve at half-maximal effect)
Procedure, shortened: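 Following 16 hrs of compound treatment at 37C, HepG2 cells with an ARE-controlled beta-lactamase gene were lysed with CellTiter-Glo. Luminescence was read after 30 min at room temperature.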

[7] = qHTS assay for small molecule activators of the heat shock response signaling pathway - cell viability counter screen (AID 743209); also: nearly all actives have a fitted effect of over 50% in size; also: potency is read from the fitted curve at half-maximal effect
Procedure, shortened: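 Readout: CellTiter-Glo luminescence, 30 min at room temperature. System: HSE-bla HeLa cells, 1500/well, plated overnight. Treatment: compounds in DMSO, 5 h at 37 C.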

[8] = qHTS assay to identify small molecule agonists of the peroxisome proliferator-activated receptor delta (PPARd) signaling pathway - cell viability counter screen (AID 743211); also: nearly all actives have a fitted effect of over 55% in size; also: potency is read from the fitted curve at half-maximal effect
Procedure, shortened: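 Read-out: CellTiter-Glo luminescence, 30 min RT, measured in the same wells as the beta-lactamase reporter. Cells: GeneBLAzer PPAR delta UAS-bla HEK293H, 3000 cells/well, compound exposure 17 h at 37C.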

[9] = qHTS assay to identify small molecule antagonists of the peroxisome proliferator-activated receptor delta (PPARd) signaling pathway - cell viability counter screen (AID 743213); also: nearly all actives have a fitted effect of over 50% in size
Procedure, shortened: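 HEK293H cells with the PPARd UAS-bla reporter, co-treated 17 h at 37 C with compounds and L165041 (300 nM final), were lysed with CellTiter-Glo. Luminescence indicated viable cell content.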

[10] = molecular target: Peroxisome proliferator-activated receptor delta (Homo sapiens) (UniProt Q03181); assay: qHTS assay to identify small molecule antagonists of the peroxisome proliferator-activated receptor delta (PPARd) signaling pathway (AID 743215; active = well fitted inhibition curve with a large enough effect in the signal ratio in the repeat runs, not every such curve was filed as active; the % refers to the signal ratio;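 also: cells stimulated with agonist L165041 at 300 nM final during compound exposure; series mostly up to about 62 µM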)
Sequence of Peroxisome proliferator-activated receptor delta (Homo sapiens) (Q03181 whole entry, looked up): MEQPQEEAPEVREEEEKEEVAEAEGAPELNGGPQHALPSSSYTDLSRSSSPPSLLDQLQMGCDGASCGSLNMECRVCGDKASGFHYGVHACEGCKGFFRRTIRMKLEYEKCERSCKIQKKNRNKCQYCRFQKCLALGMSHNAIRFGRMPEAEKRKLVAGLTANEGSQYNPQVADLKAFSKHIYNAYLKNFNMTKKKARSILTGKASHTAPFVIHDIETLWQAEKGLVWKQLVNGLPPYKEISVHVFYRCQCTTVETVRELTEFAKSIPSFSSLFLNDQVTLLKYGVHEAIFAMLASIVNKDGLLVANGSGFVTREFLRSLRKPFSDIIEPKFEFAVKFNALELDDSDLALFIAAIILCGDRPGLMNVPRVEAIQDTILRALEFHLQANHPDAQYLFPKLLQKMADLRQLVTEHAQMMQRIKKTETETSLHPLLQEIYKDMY
Procedure, shortened: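 HEK293H UAS-bla, PPARd; agonist L165041 300 nM final with cpd in DMSO; 37 C 17 h; FRET substrate, RT 2 h; fluorescence intensity.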

[11] = qHTS assay to identify small molecule agonists of the farnesoid-X-receptor (FXR) signaling pathway - cell viability counter screen (AID 743218); also: nearly all actives have a fitted effect of over 45% in size; also: potency is read from the fitted curve at half-maximal effect
Procedure, shortened: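 Parallel cytotoxicity test: compound-treated (16 h, 37 C) HEK 293T FXR-bla reporter cells were lysed with CellTiter-Glo and luminescence recorded.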

[12] = qHTS assay to identify small molecule antagonists of the farnesoid-X-receptor (FXR) signaling pathway - cell viability counter screen (AID 743221; active = well fitted cell-killing curve with a large enough effect in the repeat runs, not every such curve was filed as active; also: nearly all actives have a fitted effect of over 50% in size; also: potency is read from the fitted curve at half-maximal effect)
Procedure, shortened: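 HEK 293T FXR-bla cells, 5 h pre-incubation; compound + CDCA 50 uM final, 16 h, 37 C; beta-lactamase FRET read first, then CellTiter-Glo luminescence, 30 min RT.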

[13] = molecular target: Vitamin D3 receptor (Homo sapiens) (UniProt P11473); assay: qHTS assay to identify small molecule agonists of the vitamin D receptor (VDR) signaling pathway (AID 743222; calls by dose curve)
Sequence of Vitamin D3 receptor (Homo sapiens) (P11473 whole entry, looked up): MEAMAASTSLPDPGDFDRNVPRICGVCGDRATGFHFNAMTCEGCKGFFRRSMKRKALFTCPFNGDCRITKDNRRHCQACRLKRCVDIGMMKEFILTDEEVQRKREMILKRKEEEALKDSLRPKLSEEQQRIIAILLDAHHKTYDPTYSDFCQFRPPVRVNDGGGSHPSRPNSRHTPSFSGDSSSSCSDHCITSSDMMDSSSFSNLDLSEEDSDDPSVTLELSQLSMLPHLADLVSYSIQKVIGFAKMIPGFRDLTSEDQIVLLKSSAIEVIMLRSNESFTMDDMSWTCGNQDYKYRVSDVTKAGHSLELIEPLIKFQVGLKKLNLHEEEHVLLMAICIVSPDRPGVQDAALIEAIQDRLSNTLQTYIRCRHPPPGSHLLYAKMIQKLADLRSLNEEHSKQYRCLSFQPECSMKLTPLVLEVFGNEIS
Procedure, shortened: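 In VDR-bla cells, compound-induced beta-lactamase expression is quantified by FRET substrate fluorescence. Treatment lasts 16 h at 37C; substrate develops 2 h at room temperature.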

[14] = molecular target: Vitamin D3 receptor (Homo sapiens) (UniProt P11473); assay: qHTS assay to identify small molecule antagonists of the vitamin D receptor (VDR) signaling pathway (AID 743223; active = well fitted inhibition curve with a large enough effect in the signal ratio in the repeat runs, not every such curve was filed as active; the % refers to the signal ratio)
Procedure, shortened: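 Beta-lactamase reporter read-out: FRET substrate fluorescence after 2 h at room temperature, following 16 h exposure of VDR-bla cells to test compound plus 3 nM (final) 1alpha,25-dihydroxyvitamin D3 agonist at 37C.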

[15] = molecular target: Peroxisome proliferator-activated receptor gamma (Homo sapiens) (UniProt P37231); assay: qHTS assay to identify small molecule antagonists of the peroxisome proliferator-activated receptor gamma (PPARg) signaling pathway (AID 743191; calls by dose curve; also: series mostly up to about 63 µM; nearly all actives have a fitted effect of over 30% in size)
Sequence of Peroxisome proliferator-activated receptor gamma (Homo sapiens) (P37231 whole entry, looked up): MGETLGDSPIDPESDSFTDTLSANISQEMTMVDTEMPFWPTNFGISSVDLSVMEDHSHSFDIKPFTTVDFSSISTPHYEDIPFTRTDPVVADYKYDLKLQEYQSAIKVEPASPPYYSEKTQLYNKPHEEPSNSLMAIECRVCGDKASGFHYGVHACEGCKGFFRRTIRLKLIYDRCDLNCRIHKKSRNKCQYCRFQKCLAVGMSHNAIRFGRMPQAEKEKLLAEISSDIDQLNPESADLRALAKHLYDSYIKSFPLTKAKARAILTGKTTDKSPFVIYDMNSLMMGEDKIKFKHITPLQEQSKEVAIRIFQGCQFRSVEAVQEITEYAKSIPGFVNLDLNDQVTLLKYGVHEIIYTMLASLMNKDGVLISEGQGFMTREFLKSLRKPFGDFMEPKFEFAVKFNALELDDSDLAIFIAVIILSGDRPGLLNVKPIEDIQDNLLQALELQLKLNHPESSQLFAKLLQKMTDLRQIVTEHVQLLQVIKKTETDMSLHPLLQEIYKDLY
Procedure, shortened: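 GeneBLAzer PPARg UAS-bla HEK293H cells carrying a UAS-driven beta-lactamase reporter were plated at 3000 cells/well, preincubated 5 h at 37C, then given compound for 17 h at 37C; LiveBLAzer B/G FRET substrate was read after 1 h at room temperature.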

[16] = qHTS assay for small molecule activators of the heat shock response signaling pathway (AID 743210; active = well fitted activation curve with a large enough effect in the signal ratio in the repeat runs, with a control signal flat, not every such curve was filed as active; the % refers to the signal ratio; also: potency is read from the fitted curve at half-maximal effect;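 as to activation: HeLa cells with beta-lactamase reporter driven by heat shock elements; series mostly up to about 63 µM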)
Procedure, shortened: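 Reporter gene assay: HeLa cells stably bearing an HSE-bla construct, compound treatment 5 h at 37 C, LiveBLAzer substrate 2.5 h at RT, fluorescence intensity.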

[17] = molecular target: Bile acid receptor (Homo sapiens) (UniProt Q96RI1); assay: qHTS assay to identify small molecule antagonists of the farnesoid-X-receptor (FXR) signaling pathway (AID 743217; active = well fitted inhibition curve with a large enough effect in the signal ratio in the repeat runs, not every such curve was filed as active; the % refers to the signal ratio)
Sequence of Bile acid receptor (Homo sapiens) (Q96RI1 whole entry, looked up): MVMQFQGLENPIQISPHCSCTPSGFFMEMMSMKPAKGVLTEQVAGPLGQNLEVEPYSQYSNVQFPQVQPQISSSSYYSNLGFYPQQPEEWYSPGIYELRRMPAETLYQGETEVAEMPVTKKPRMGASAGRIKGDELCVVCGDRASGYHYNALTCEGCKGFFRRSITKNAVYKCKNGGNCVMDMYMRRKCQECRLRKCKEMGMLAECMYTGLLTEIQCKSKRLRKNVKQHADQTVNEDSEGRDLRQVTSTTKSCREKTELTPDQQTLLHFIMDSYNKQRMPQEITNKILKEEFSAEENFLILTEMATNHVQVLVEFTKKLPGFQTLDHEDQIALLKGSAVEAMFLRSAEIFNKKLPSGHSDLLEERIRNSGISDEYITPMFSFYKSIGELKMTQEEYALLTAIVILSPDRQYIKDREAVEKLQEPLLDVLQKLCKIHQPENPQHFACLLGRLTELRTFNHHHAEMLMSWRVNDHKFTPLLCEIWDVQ
Procedure, shortened: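 GeneBLAzer FXR-UAS-bla HEK 293T, CDCA-stimulated (50 uM final). Compound treatment 16 h, 37 °C. Detection: beta-lactamase cleavage of B/G FRET substrate, fluorescence.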

[18] = molecular target: Bile acid receptor (Homo sapiens) (UniProt Q96RI1); assay: qHTS assay to identify small molecule agonists of the farnesoid-X-receptor (FXR) signaling pathway (AID 743220; active = well fitted activation curve with a large enough effect in the signal ratio in the repeat runs, not every such curve was filed as active; the % refers to the signal ratio)
Procedure, shortened: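 Beta-lactamase reporter under UAS control in GeneBLAzer FXR HEK 293T cells (5000/well) measured with LiveBLAzer FRET substrate after 2 h at room temperature. Compound exposure lasted 16 h at 37C.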

[19] = molecular target: Peroxisome proliferator-activated receptor delta (Homo sapiens) (UniProt Q03181); assay: qHTS assay to identify small molecule agonists of the peroxisome proliferator-activated receptor delta (PPARd) signaling pathway (AID 743212; calls by dose curve)
Procedure, shortened: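 A PPARd-bla HEK293H line with beta-lactamase under an Upstream Activator Sequence is treated with compounds at 37 C. Substrate loading for 2 h at room temperature precedes the fluorescence measurement.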

Measured: Potency

BrCCCBr
not listed: [15] | [16] | [17] | [18] | [19]
inactive: all other assays above

CNC(=O)/C=C(\C)OP(=O)(OC)OC
not listed: [4] | [11] | [18] | [19]
inactive: all other assays above

CCCCCCC[CH2][Sn]([Cl])([Cl])[CH2]CCCCCCC
inactive: [1] | [3] | [18]
active: [2] 21.7 µM | [4] 48.9 µM | [5] 0.863 µM | [6] 54.4 µM | [7] 30.9 µM | [8] 24.5 µM | [11] 11 µM | [12] 54.9 µM

CC(Cc1ccc2c(c1)OCO2)NO (stereo not given)
not listed: [5] | [16]
inactive: all other assays above

CC(=O)[O-].CC(=O)[O-].[Co+2]
inactive: [1] | [2] | [3] | [4] | [6] | [7] | [8] | [9] | [11] | [12]

ClC1=C(Cl)[C@]2(Cl)[C@@H]3[C@H]4C[C@H]([C@@H]5O[C@H]45)[C@@H]3[C@@]1(Cl)C2(Cl)Cl
inactive: [1] | [2] | [3] | [4] | [6] | [7] | [11] | [12] | [14]
active: [16] 51.8 µM

c1cc[n+]2c(c1)-c1cccc[n+]1CC2
active: [5] 10.6 µM
not listed: [14] | [16] | [17] | [18]
inactive: all other assays above

O=P(Cl)(Cl)Cl
not listed: [9] | [13] | [14] | [17] | [18] | [19]
inactive: all other assays above

O=S(=O)(O)F
not listed: [4] | [9] | [11] | [17]
inactive: all other assays above
